# Only some compounds are listed: those with a hit (about 2.9% of all), similar ones and a draw of the others.
# PLCg1 inh: PLC-gamma1 enzyme inhibitors, primary screen, biochemical, fluorescence, purified enzyme; AID 720700, 2013; inhibition, % at 12.2 µM; 370,000 tested, 0.84% active; fluorogenic substrate; 1-phosphatidylinositol 4,5-bisphosphate phosphodiesterase gamma-1 (Homo sapiens), P19174; in the data active means inhibition above about 9.5%
# KLK7 zymogen act: proKLK7 zymogen activators, primary screen, biochemical, fluorescence intensity; purified proKLK7, EDANS-DABCYL substrate fluorescence; 100% is mature enzyme control, 0% vehicle; 370,000 tested, 0.9% active; activation, % at 7 µM; Kallikrein-7 (Homo sapiens), P49862;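 active means activation above the mean of all tested compounds plus 3 SD, computed per campaign excluding outliers beyond control limits, cut at about 13% in these data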
# ADAM10 inh: human ADAM10 inhibitors, primary screen, biochemical, QFRET, HTS. AID 720582, 2013. inhibition, % at 7 µM. 370,000 tested, 0.62% active. recombinant ADAM10, EDANS/DABCYL FRET peptide cleavage, 3 h. Disintegrin and metalloproteinase domain-containing protein 10 (Homo sapiens), O14672;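 active means inhibition above a per-campaign cutoff equal to the mean of compounds falling between control-based bounds plus 3 SD, cut at about 20% in these data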;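 further: 0% = DMSO wells while the 100% control is not disclosed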
# Target sequence (O14672 214-748 limits assumed): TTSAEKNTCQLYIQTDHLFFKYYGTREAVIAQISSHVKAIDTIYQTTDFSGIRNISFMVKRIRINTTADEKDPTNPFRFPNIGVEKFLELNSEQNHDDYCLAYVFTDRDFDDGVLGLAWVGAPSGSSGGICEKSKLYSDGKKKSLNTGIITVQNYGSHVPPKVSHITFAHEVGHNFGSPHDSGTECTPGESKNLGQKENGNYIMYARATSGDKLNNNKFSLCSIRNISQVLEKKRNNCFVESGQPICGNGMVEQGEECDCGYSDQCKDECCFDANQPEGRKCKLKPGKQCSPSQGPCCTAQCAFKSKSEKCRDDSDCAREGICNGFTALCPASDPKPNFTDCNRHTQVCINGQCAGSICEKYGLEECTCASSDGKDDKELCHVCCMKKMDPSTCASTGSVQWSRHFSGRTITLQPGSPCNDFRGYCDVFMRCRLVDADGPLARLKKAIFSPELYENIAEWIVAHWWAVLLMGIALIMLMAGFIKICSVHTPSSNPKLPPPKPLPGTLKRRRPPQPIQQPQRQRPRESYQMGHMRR
# PLCb3 inh: human PLC-beta3 inhibitors, primary screen, biochemical, fluorescence; 1-phosphatidylinositol 4,5-bisphosphate phosphodiesterase beta-3 (Homo sapiens), Q01970; Purified PLC-beta3, fluorogenic substrate; inhibition, % at 12.2 µM; 370,000 tested, 0.18% active; AID 720704, 2013; in the data active means inhibition above about 11%;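 further: 0% = median of compound wells on plate and 100% = full blocker control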
# ADAM17 inh: ADAM17 inhibitors, primary screen, biochemical, QFRET; Disintegrin and metalloproteinase domain-containing protein 17 (Homo sapiens), P78536; recombinant ADAM17, EDANS/DABCYL FRET peptide cleavage; inhibition, % at 6.95 µM; 370,000 tested, 0.83% active; AID 720648, 2013;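 active means inhibition above the mean of compounds lying between control limits plus 3 SD, set per campaign, cut at about 8.5% in these data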;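 further: 0% = DMSO-only wells as the low control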
# ADAM10 confirm: human ADAM10 inhibitors, confirmation, biochemical, QFRET, triplicate. inhibition, % at 6.95 µM. shares compounds with ADAM10 inh. 2,100 tested, 1% active. ADAM10 QFRET peptide cleavage, EDANS fluorescence. AID 743208, 2013;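 active means inhibition above about 20% chosen separately for each screening run, limit read from the data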;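 further: 0% = DMSO wells and 100% = marimastat wells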
# ADAM17 ctr: ADAM17 inhibitors, counter-screen for ADAM10 exosite inhibitor project, biochemical, QFRET, high throughput | shares compounds with ADAM10 inh | ADAM17 QFRET peptide cleavage, EDANS fluorescence | inhibition, % at 6.95 µM | 2,100 tested, 0.5% active;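 active means mean triplicate inhibition above the solvent-only control wells' mean plus 3 SD, cut at about 12% in these data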;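 further: 0% = DMSO wells and 100% = marimastat wells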
# ADAM10 ctr: ADAM10 inhibitors, counter-screen for ADAM17 exosite inhibitor project, biochemical, FRET, human ADAM10; inhibition, % at 6.95 µM; shares compounds with ADAM17 inh; 2,900 tested, 47% active; AID 743256, 2014; recombinant ADAM10, EDANS/DABCYL FRET peptide cleavage, 3 h;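 active means mean inhibition over the triplicate runs exceeds the activity threshold set in the earlier primary screen, cut at about 20% in these data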;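 further: 0% = DMSO wells and 100% = marimastat wells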
# ADAM17 confirm: ADAM17 inhibitors, hit retest, confirmation, biochemical, QFRET peptide cleavage | shares compounds with ADAM17 inh | recombinant ADAM17, EDANS/DABCYL QFRET peptide cleavage | inhibition, % at 6.95 µM | 2,900 tested, 65% active | AID 743257, 2014;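 active means mean inhibition across replicates above the hit cutoff set in the primary screen, cut at about 8.5% in these data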;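 further: 0% = DMSO wells and 100% = marimastat wells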
# Active calls of the source: *; · = no result given.
SMILES,PLCg1 inh,KLK7 zymogen act,ADAM10 inh,PLCb3 inh,ADAM17 inh,ADAM10 confirm,ADAM17 ctr,ADAM10 ctr,ADAM17 confirm
COc1cc([N+](=O)[O-])cc(/C=N/NC(=O)C(C)Nc2ccccc2C)c1O (stereo unspecified),4,-1,26*,4,10.0*,0,1,24*,12*
O=[N+]([O-])c1cccnc1N1CCC(c2cc(-c3ccc(Cl)cc3)n[nH]2)CC1,3,0,30*,3,13*,13,3,40*,19*
CN(c1ccc(C(=O)NCCSCc2ccc(Cl)cc2)cc1)S(=O)(=O)c1ccccc1,3,1,28*,2,18*,6,2,36*,15*
C/C(N)=C(/C#N)C(=O)COC(=O)c1ccccc1Cc1ccccc1,0,0,14,-3,5,·,·,·,·
Cc1cc(=O)[nH]c(CN2CCOCC2)n1,-1,0,11,5,1,·,·,·,·
Cc1ccc(S(=O)(=O)N/N=C/c2ccc(OS(=O)(=O)c3ccc(C)c([N+](=O)[O-])c3)cc2)cc1,7,0,26*,2,12*,8,2,36*,20*
O=c1[nH]c(=S)[nH]c2c1C(c1cccc(C(F)(F)F)c1)OC(CCc1ccccc1)C2 (stereo unspecified),5,0,27*,8,14*,6,2,30*,16*
COc1cc(C(=O)OCCCc2cc3ccccc3c(=O)o2)cc(OC)c1OC,-1,0,2,-2,-4,·,·,·,·
Cc1cccc(OCCCSc2nc3ccccc3[nH]2)c1,7,1,21*,6,10*,2,1,17,9.8*
COc1ccc(N(C)S(=O)(=O)c2cccc(C(=O)Nc3nnc(C)s3)c2)cc1,-1,0,-7,-9,-6,·,·,·,·
CCc1nc2ccc(C(=O)Nc3cc(-c4ccccc4)ccc3OC)cn2c1N(C)Cc1nccs1,-20,-2,27*,-37,11*,6,2,20,15*
CCCCCOC(=O)Nc1ccc(S(=O)(=O)Nc2cccc([N+](=O)[O-])c2)cc1,2,1,27*,3,11*,3,2,24*,13*
CCOC(=O)C1=CCC(c2ccccc2)N(S(=O)(=O)c2ccccc2)C1 (stereo unspecified),0,1,22*,-11,15*,3,1,13,6
CCCCN1C[C@H](c2ccc(OC)cc2)[C@@H](CC(=O)Nc2ccc(OC)cc2)C1=O,0,0,-18,-5,-5,·,·,·,·
CC1(C(=O)OCC(=O)Nc2nc(-c3ccc(F)c(F)c3)cs2)CC1(Cl)Cl (stereo unspecified),2,0,21*,-5,9.3*,8,2,24*,16*
OC(c1ccccc1)(c1nc(-c2cccc(F)c2)cs1)C(F)(F)F (stereo unspecified),-1,0,33*,-2,12*,8,2,39*,18*
CCCCOC(=O)Nc1ccc(S(=O)(=O)Nc2ccc([N+](=O)[O-])cc2)cc1,3,0,11,4,3,·,·,·,·
O=C(O)c1ccc(/C=N/NC(=O)c2ccc(F)cc2)cc1,5,-1,6,-1,1,·,·,·,·
CCC(C)NS(=O)(=O)c1ccc(NC(=O)C(Sc2ccccc2)c2ccccc2)cc1 (stereo unspecified),8,0,41*,-1,20*,8,3,42*,22*
COc1ccc(C(CC(=O)c2ccc(C)cc2)Nc2ccc([N+](=O)[O-])cc2)cc1 (stereo unspecified),3,1,20*,2,14*,6,2,19,13*
COc1cc(CN2CCN(c3cccc(C)c3C)CC2)cc(Br)c1O,3,0,24*,8,9.8*,3,2,22*,11*
Cc1cc(NC(=O)CS(=O)(=O)c2cn(Cc3ccccc3Cl)c3ccccc23)no1,-3,0,2,-9,2,·,·,·,·
CCN(Cc1nc2ccccc2c(=O)[nH]1)C(=O)C1CC(=O)N(c2cccc3ccccc23)C1 (stereo unspecified),-8,-1,-9,-14,-6,·,·,·,·
CCCOc1ccc(C(=O)Nc2ccc(NC(=O)c3cccs3)cc2)cc1,2,0,-3,0,-2,·,·,·,·
CCc1c(C)c(C#N)c2nc3ccccc3n2c1NCC1CCCO1 (stereo unspecified),-144,2,-67,-177,-21,·,·,·,·
SMILES,PLCg1 inh,KLK7 zymogen act,ADAM10 inh,PLCb3 inh,ADAM17 inh,ADAM10 confirm,ADAM17 ctr,ADAM10 ctr,ADAM17 confirm
Cc1cc(NC(=O)CS(=O)(=O)c2cn(Cc3cccc(Br)c3)c3ccccc23)no1,4,0,24*,-8,10*,3,1,8,8.7*
Cc1cc(C)c(Nc2cc(S(=O)(=O)O)c(N)c3c2C(=O)c2ccccc2C3=O)c(C)c1,6,0,23*,6,8.7*,4,-2,36*,17*
Cc1c(P(=S)(c2ccccc2)c2ccccc2)[n+]2ccccc2n1C/C=C/c1ccccc1,4,0,-5,1,-3,·,·,·,·
c1ccc(Nc2nc(N3CCOCC3)nc(N3CCOCC3)n2)cc1,2,0,4,2,0,·,·,·,·
COc1ccc(/C=N/NC(=O)Cc2csc(Nc3cccc(C(F)(F)F)c3)n2)cc1C,4,0,28*,1,13*,6,2,33*,20*
FC(F)Sc1ccc(NC(=S)NC2CCCCC2)cc1,8,0,25*,7,14*,4,1,15,11*
